# Experimental data published in PubChem BioAssay (NCATS).
# Results filed as inconclusive are left out. A call without a number means that no potency is given here. Activity calls are given as the source filed them. Unless noted, the call rests on the fitted dose curve; in most records, active means well fitted curve in the direction sought with a large enough effect; inconclusive means small, poorly fitted or top-dose-only effect, or another doubt; inactive means no such curve, though single readings can be large; an effect the other way counts as inactive or inconclusive.
# Key:
# [1] = Confirmation and Secondary Assay for Modulators of Hemoglobin Beta Chain Splicing at IVS2 654 locus (AID 910);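 further: HeLa cells stably carrying EGFP split by mutant beta-globin IVS2-654 intron; per-well total GFP intensity by laser scanning cytometry after 2-day treatment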
# Procedure, shortened: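 Readout: per-well total peak green fluorescence (488 nm ex, 500–520 nm em) from objects 5–250 µm, reflecting correct splicing of an EGFP-654 reporter. Compounds were applied for 2 days at 37 °C to overnight-plated HeLa EGFP-654 cells; controls were DMSO and 500 nM IVS2-654 PNA.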
# [2] = qHTS Assay for Identification of Small Molecule Agonists for Thrombopoietin (TPO) Signaling Pathway (AID 917)
# Procedure, shortened: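 Quantitative HTS for pathway activators: compounds were pin-transferred onto IL-3-starved Ba/F3 cells expressing human TPO receptor, TPO was added at its EC50 (26 pM final), and after 24 hrs at 37 C reporter luciferase was measured.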
# [3] = Cell Viability - LYMP2-001 (AID 921); further: series mostly up to about 92 µM; nearly all actives have a fitted effect of over 70% in size
# Procedure, shortened: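 qHTS, 1536-well; lymphoblastoid cells, 24 hr compound, 37 C; ATP by CellTiter-Glo, 30 min RT; luminescence; Hill-fit AC50.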
# [4] = Confirmation and Secondary Assay for Modulators of Hemoglobin Beta Chain Splicing at IVS2 705 locus (AID 930);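 further: HeLa cells stably expressing the EGFP-705 splicing reporter; GFP fluorescence per well restored by corrected splicing of the IVS2-705 intron in EGFP; series mostly up to about 46 µM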
# Procedure, shortened: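 Secondary splice-site specificity test uses HeLa expressing CMV-driven EGFP interrupted by IVS2-705; cells were treated 2 days at 37C with 500 nM antisense PNA as positive control.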
# [5] = target: Muscarinic acetylcholine receptor M1 (Rattus norvegicus) (UniProt P08482); assay: qHTS Assay for Antagonists of Acetylcholine Muscarinic M1 Receptor: Measurement of IP-One Response (AID 944); further: nearly all actives have a fitted effect of over 75% in size; further: potency means the concentration at half of the fitted maximal effect
# Chain of Muscarinic acetylcholine receptor M1 (Rattus norvegicus) (P08482 whole entry, looked up): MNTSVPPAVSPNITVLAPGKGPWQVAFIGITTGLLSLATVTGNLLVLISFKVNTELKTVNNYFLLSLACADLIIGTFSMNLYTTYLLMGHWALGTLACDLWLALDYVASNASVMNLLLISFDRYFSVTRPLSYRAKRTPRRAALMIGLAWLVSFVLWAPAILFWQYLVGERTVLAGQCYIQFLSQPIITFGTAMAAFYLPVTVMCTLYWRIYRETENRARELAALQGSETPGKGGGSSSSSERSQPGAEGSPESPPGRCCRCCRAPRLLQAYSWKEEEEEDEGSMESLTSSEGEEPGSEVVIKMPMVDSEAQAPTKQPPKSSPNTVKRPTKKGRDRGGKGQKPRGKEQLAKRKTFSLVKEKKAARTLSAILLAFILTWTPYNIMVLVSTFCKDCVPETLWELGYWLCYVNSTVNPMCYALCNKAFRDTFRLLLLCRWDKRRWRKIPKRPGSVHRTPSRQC
# Procedure, shortened: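 IP1 accumulation measured via TR-FRET between d2-IP1 and Eu-cryptate anti-IP1 antibody after carbachol (200 nM, EC80) stimulation for 30 min; rat M1-transfected CHO cells received compound 10 min before agonist.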
# [6] = target: Pyruvate kinase (Leishmania mexicana) (UniProt Q27686); assay: qHTS Validation Assay for Inhibitors of Leishmania Mexicana Pyruvate Kinase (AID 945)
# Chain of Pyruvate kinase (Leishmania mexicana) (Q27686 2-499 E452W): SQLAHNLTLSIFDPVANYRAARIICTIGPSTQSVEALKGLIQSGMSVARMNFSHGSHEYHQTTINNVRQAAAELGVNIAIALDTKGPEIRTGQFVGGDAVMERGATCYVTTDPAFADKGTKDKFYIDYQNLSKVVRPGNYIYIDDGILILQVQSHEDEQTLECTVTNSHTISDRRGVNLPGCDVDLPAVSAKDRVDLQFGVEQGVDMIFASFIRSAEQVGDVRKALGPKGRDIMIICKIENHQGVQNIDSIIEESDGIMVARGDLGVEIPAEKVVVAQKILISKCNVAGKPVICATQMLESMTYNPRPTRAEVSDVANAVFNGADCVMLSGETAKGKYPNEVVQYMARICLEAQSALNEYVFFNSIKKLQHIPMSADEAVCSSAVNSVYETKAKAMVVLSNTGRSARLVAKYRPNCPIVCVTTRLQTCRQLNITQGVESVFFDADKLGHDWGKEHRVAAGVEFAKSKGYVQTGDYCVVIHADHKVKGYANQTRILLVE
# Procedure, shortened: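 Read-out: luminescence from PKLight stop/detection reagent, data normalized to DMSO. Reaction: 0.2 nM E451W LmPYK, 0.5 mM PEP, 0.1 mM ADP, pH 7.2, 1 h room temperature.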
# [7] = MultiTox-Fluor Cytotoxicity Assay - LYMP1-001 - Dead Cells (AID 946)
# Procedure, shortened: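 Seed 2500 LYMP1-001 cells/well, incubate 5 hr at 37 C; add compound, 16 hr at 37 C; add MultiTox-Fluor reagent, 60 min RT; read dead-cell fluorescence Ex/Em=485/520. Normalize to DMSO and 15 uM tetraoctylammonium bromide.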
# [8] = MultiTox-Fluor Cytotoxicity Assay - LYMP1-001 - Live Cells (AID 947)
# [9] = Cell Viability - LYMP1-002 - Assay at 16 hr (AID 948)
# Procedure, shortened: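 Acute cytotoxicity is scored as a concentration-dependent fall in intracellular ATP in a human lymphoblastoid line (LYMP1-002) after 16 hr compound exposure at 37 C, measured by luciferase luminescence.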
# [10] = target: Pyruvate kinase PKM (Homo sapiens) (UniProt P14618); assay: qHTS Assay for Activators of Human Muscle Pyruvate Kinase (AID 954; active means well fitted curve in the direction sought with a large enough effect, not every such curve was filed as active)
# Chain of Pyruvate kinase PKM (Homo sapiens) (P14618 whole entry, looked up): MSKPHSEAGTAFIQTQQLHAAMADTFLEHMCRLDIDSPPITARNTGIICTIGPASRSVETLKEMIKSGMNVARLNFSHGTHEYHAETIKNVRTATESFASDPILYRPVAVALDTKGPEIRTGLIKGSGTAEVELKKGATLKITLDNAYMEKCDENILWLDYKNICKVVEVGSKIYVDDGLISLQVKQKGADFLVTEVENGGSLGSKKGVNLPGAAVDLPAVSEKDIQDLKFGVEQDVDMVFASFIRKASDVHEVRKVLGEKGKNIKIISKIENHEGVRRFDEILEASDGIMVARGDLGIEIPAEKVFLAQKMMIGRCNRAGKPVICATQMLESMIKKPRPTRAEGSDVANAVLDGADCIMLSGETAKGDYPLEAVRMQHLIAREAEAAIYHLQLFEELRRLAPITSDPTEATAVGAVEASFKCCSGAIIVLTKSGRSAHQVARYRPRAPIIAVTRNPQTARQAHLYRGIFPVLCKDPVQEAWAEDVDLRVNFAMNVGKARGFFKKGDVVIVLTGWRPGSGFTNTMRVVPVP
# Procedure, shortened: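 PKM2, human, >95% pure, 0.1 nM; PEP 0.5 mM (Km), ADP 0.1 mM; 50 mM imidazole pH 7.2, 50 mM KCl, 0.01% Tween 20, 0.05% BSA; 1 h RT; luciferase luminescence readout.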
# [11] = MultiTox-Fluor Cytotoxicity Assay - LYMP1-002 - Live Cells (AID 955);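 further: cells exposed to compound for 16 hours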
# Procedure, shortened: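 After 16 h compound exposure at 37 C, live LYMP1-002 lymphoblastoid cells (2500/well) were quantified by cleavage of cell-permeant GF-AFC substrate, read at 405/510 nm after 60 min. Concentration-response fitted with Hill equation for AC50.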
# [12] = target: Alpha-galactosidase (Coffea arabica) (UniProt Q42656); assay: Counterscreen for Glucocerebrosidase Inhibitors: qHTS Assay for Coffee Bean alpha-Galactosidase at pH 4.5 (AID 957); further: series mostly up to about 77 µM
# Chain of Alpha-galactosidase (Coffea arabica) (Q42656 whole entry, looked up): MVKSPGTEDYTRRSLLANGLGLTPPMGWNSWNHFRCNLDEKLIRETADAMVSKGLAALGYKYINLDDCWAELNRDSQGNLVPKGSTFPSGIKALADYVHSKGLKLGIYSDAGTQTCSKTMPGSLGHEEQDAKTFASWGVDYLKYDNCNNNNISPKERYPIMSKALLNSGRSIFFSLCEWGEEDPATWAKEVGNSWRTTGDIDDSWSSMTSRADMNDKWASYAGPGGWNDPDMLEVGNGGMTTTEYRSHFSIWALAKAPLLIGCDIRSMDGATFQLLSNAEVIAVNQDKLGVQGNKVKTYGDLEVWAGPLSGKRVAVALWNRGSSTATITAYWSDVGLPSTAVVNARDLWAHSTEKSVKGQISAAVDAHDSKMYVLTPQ
# Procedure, shortened: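 Fluorogenic qHTS at pH 4.5 (citrate buffer with Tween-20): 2 nM enzyme, 80 uM 4-MU-alpha-galactoside substrate, compound titrated 0.7 nM to 77 uM, 20 min room temperature. Glycine/NaOH stop; 4-MU read Ex 365/Em 440; Hill-equation AC50 against no-enzyme and enzyme controls.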
# [13] = MultiTox-Fluor Cytotoxicity Assay - LYMP1-002 - Dead Cells (AID 960); further: nearly all actives have a fitted effect of over 60% in size
# Procedure, shortened: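 Dead-cell fluorescence (Ex/Em 485/520) after 16 h compound exposure at 37 C of LYMP1-002 lymphoblastoid cells in complete medium; AC50 by Hill equation, with data scaled between DMSO and 15 uM tetraoctylammonium bromide.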
# [14] = MultiTox-Fluor Cytotoxicity Assay - LYMP1-003 - Dead Cells (AID 961); further: nearly all actives have a fitted effect of over 70% in size
# Procedure, shortened: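 LYMP1-003 lymphoblastoid, 2500 cells/well, 5 hr settle then 16 hr cpd at 37 C; MultiTox-Fluor reagent 60 min RT; Ex/Em 485/520 dead-cell signal; norm. DMSO = 0%, 15 uM tetraoctylammonium bromide = 100%; Hill AC50.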
# [15] = MultiTox-Fluor Cytotoxicity Assay - LYMP1-003 - Live Cells (AID 962);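 further: cells exposed to compound for 16 hours at 37 °C; cytotoxic hits lower the live-cell protease signal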
# Procedure, shortened: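 Live-cell protease activity (GF-AFC substrate, 405/510 nm, 60 min at room temperature) after 16 h, 37 C compound exposure of human lymphoblastoid LYMP1-003 cells; concentration-response fitted to the Hill equation for AC50.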
# [16] = Cell Viability - LYMP1-003 - Assay at 24 hr (AID 963)
# Procedure, shortened: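 Concentration-response qHTS: ATP loss measured by CellTiter-Glo luminescence after 24 h compound exposure at 37 C. Cells were LYMP1-003 human lymphoblastoid, 2500 per well. AC50 derived via standard Hill equation modeling.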
# [17] = Cell Viability - LYMP1-003 - Assay at 40 hr (AID 964); further: series mostly up to about 92 µM; nearly all actives have a fitted effect of over 60% in size
# Procedure, shortened: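 Viability is taken as cellular ATP, read by CellTiter-Glo luminescence after 40 h of compound exposure at 37 C. Cells: human lymphoblastoid line LYMP1-003 at 2500/well; AC50 values derived by Hill-equation fitting of concentration-response data.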
# [18] = Cell Viability - LYMP2-003 (AID 965);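 further: cells exposed to compounds for 24 h before reading; nearly all actives have a fitted effect of over 50% in size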
# Procedure, shortened: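 Acute cytotoxicity is scored as a concentration-dependent drop in intracellular ATP, measured by luciferase luminescence in human lymphoblastoid cells treated for 24 hours at 37 C. AC50 values derive from Hill-equation modelling.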
structure (smiles),measurement,setting,value
CC(C)c1cccc(C(C)C)c1O,outcome,[1],inactive
same,outcome,[2],inactive
same,outcome,[3],inactive
same,outcome,[4],inactive
same,Potency,[5],inactive
same,outcome,[6],inactive
same,outcome,[7],inactive
same,outcome,[8],inactive
same,outcome,[9],inactive
same,outcome,[10],inactive
same,outcome,[11],inactive
same,outcome,[12],inactive
same,Potency,[13],inactive
same,outcome,[14],inactive
same,outcome,[15],inactive
same,outcome,[16],inactive
same,outcome,[17],inactive
same,outcome,[18],inactive
O=P1(N(CCCl)CCCl)NCCCO1 (configuration not stated),outcome,[1],inactive
same,outcome,[2],inactive
same,outcome,[3],inactive
same,outcome,[4],inactive
same,outcome,[6],inactive
same,outcome,[7],inactive
same,outcome,[8],inactive
same,outcome,[9],inactive
same,outcome,[10],inactive
same,outcome,[11],inactive
same,outcome,[12],inactive
same,Potency,[13],inactive
same,outcome,[14],inactive
same,outcome,[15],inactive
same,outcome,[16],inactive
same,outcome,[17],inactive
same,outcome,[18],inactive
CCC(C)(C)c1ccc(O)cc1,outcome,[3],inactive
same,outcome,[7],inactive
same,outcome,[8],inactive
same,outcome,[9],inactive
same,outcome,[11],inactive
same,Potency,[13],inactive
same,outcome,[14],inactive
same,outcome,[15],inactive
same,outcome,[16],inactive
same,outcome,[17],inactive
same,outcome,[18],inactive
Nc1ccccc1,outcome,[3],inactive
same,outcome,[7],inactive
same,outcome,[8],inactive
same,outcome,[9],inactive
same,outcome,[11],inactive
same,outcome,[14],inactive
same,outcome,[15],inactive
same,outcome,[16],inactive
same,outcome,[17],inactive
same,outcome,[18],inactive
CCOP(=S)(OCC)Oc1ccc2c(C)c(Cl)c(=O)oc2c1,outcome,[1],inactive
same,outcome,[4],inactive
c1ccc2c(c1)sc1ccccc12,outcome,[1],inactive
same,outcome,[4],inactive
Clc1cccc(Cl)c1NC1=NCCN1,outcome,[12],inactive
CCN(CC)CCNC(=O)c1cc(S(C)(=O)=O)ccc1OC,outcome,[12],inactive
CN1CCN(CCC=C2c3ccccc3Sc3ccc(S(=O)(=O)N(C)C)cc32)CC1,outcome,[12],inactive
CC(C)C(=O)c1c(C(C)C)nn2ccccc12,outcome,[12],inactive
FC(F)(F)c1ccccc1-n1ccnc1,outcome,[12],inactive
NC(=O)c1cnccn1,outcome,[12],inactive
CCO/C([O-])=N/c1c[n+](N2CCOCC2)no1,outcome,[12],inactive
O=C(O)CCCCCCCC(=O)O,outcome,[12],inactive
CC(=O)O[C@H]1C(=O)[C@@]2(C)[C@H]([C@H](OC(=O)c3ccccc3)[C@]3(O)C[C@H](OC(=O)[C@H](O)[C@@H](NC(=O)c4ccccc4)c4ccccc4)C(C)=C1C3(C)C)[C@]1(OC(C)=O)CO[C@@H]1C[C@@H]2O,outcome,[12],inactive
CN=C(NC#N)NCCSCc1nc[nH]c1C,outcome,[12],inactive
CC(=O)N1CCN(c2ccc(OC[C@H]3CO[C@](Cn4ccnc4)(c4ccc(Cl)cc4Cl)O3)cc2)CC1,Potency,[5],8.91 µM (active)
same,outcome,[12],inactive
Nc1nc2ccc(OC(F)(F)F)cc2s1,outcome,[12],inactive
C[C@]12CCC(=O)C=C1CC[C@@H]1[C@@H]2CC[C@@]2(C)[C@H]1CC[C@]2(C)O,outcome,[3],inactive
same,outcome,[8],inactive
same,outcome,[9],inactive
same,outcome,[11],inactive
same,outcome,[14],inactive
same,outcome,[15],inactive
same,outcome,[16],inactive
same,outcome,[17],inactive
same,outcome,[18],inactive
CNC[C@H](O)c1cccc(O)c1,outcome,[12],inactive
Cn1c(=O)c2[nH]cnc2n(C)c1=O,outcome,[12],inactive
COc1ccc(C2CNC(=O)C2)cc1OC1CCCC1 (configuration not stated),outcome,[12],inactive
CN1C(C(=O)Nc2ccccn2)=C(O)c2ccccc2S1(=O)=O,outcome,[12],inactive
CCN(CC)CCNC(=O)c1ccc(N)cc1,outcome,[12],inactive
NC(=O)N1c2ccccc2C=Cc2ccccc21,outcome,[12],inactive
CC(=O)OCC(=O)[C@@]1(O)CC[C@H]2[C@@H]3CCC4=CC(=O)CC[C@]4(C)[C@H]3C(=O)C[C@@]21C,outcome,[12],inactive
O=c1[nH]cnc2[nH]ncc12,outcome,[12],inactive
CCN(CC)C(=O)c1ccc(O)c(OC)c1,outcome,[12],inactive
CCOC(=O)CC(SP(=S)(OC)OC)C(=O)OCC (configuration not stated),outcome,[3],inactive
same,outcome,[7],inactive
same,outcome,[8],inactive
same,outcome,[9],inactive
same,outcome,[11],inactive
same,outcome,[14],inactive
same,outcome,[15],inactive
same,outcome,[16],inactive
same,outcome,[17],inactive
same,outcome,[18],inactive
O=C1NCC2(CCN(CCc3ccccc3)CC2)O1,outcome,[12],inactive
COc1ccc2cc([C@H](C)C(=O)O)ccc2c1,outcome,[12],inactive
CC(=O)c1ccc(S(=O)(=O)NC(=O)NC2CCCCC2)cc1,outcome,[12],inactive
CN1C(C)(C)CCCC1(C)C,outcome,[12],inactive
CN(C)CCOC(=O)COc1ccc(Cl)cc1,outcome,[12],inactive
NC1CCN(c2cccc(Cl)n2)CC1,outcome,[12],inactive
CCCCCCCCCCCCCCCC(=O)NCCO,outcome,[12],inactive
C1COC(NC(C2CC2)C2CC2)=N1,outcome,[12],inactive
NC(N)=Nc1nc(CSCC/C(N)=N/S(N)(=O)=O)cs1,outcome,[12],inactive
C[N+](C)(C)CCCCCC[N+](C)(C)C,outcome,[12],inactive
Cc1cnc(NC(=O)C2=C(O)c3ccccc3S(=O)(=O)N2C)s1,outcome,[12],inactive
